TIM10 inh – growth inhibitors of isogenic TIM10 control yeast, primary screen, counter-screen for tim10-1 yeast inhibitor project, luminescence, uHTS; S. cerevisiae TIM10 strain growth, BacTiter-Glo luminescence, 24 h; inhibition, % at 10 µM; 330,000 tested, 1.4% active; AID 463195, 2010;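 active means inhibition of 40% or more at the single tested concentration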;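 further: wild-type TIM10 isogenic control strain grown at permissive 25 °C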
MPTP inh – mitochondrial permeability transition pore inhibitors, primary screen, biochemical, isolated mouse mitochondria, absorbance | AID 602449, 2012 | 360,000 tested, 1.4% active | Ca2+ swelling absorbance, 30 min | inhibition, % at 10 µM;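 active means inhibition of 50% or more, scaled per plate between neutral and stimulator controls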
Mdm2 MdmX PPI – inhibitors of human Mdm2-MdmX association, primary screen, cell-based, luminescence, split luciferase, SaOS-2, uHTS; Protein Mdm4 (Homo sapiens) + E3 ubiquitin-protein ligase Mdm2 (Homo sapiens), …; inhibition, % at 8 µM; SaOS-2 split-luciferase Mdm2/MdmX complementation; 330,000 tested, 3% active;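 active means inhibition of at least 50% at 8 µM in the primary screen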
tim10-1 inh – growth inhibitors of tim10-1 mutant yeast, primary screen, luminescence, uHTS | S. cerevisiae tim10-1 ts strain growth, BacTiter-Glo, 24 h | inhibition, % at 20 µM | 330,000 tested, 2.2% active;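 active means inhibition of at least 40%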;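 further: mutant grown at 25 °C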
tim23-1 inh – growth inhibitors of tim23-1 mutant yeast, primary screen, luminescence, uHTS; inhibition, % at 20 µM; S. cerevisiae tim23-1 growth, BacTiter-Glo luminescence, 24 h; 330,000 tested, 1.3% active;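 active means growth inhibition of the mutant yeast at or above 50%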;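 further: temperature-sensitive mutant grown at 25 °C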
tim10-1 conf – growth inhibitors of tim10-1 mutant yeast, confirmation, single concentration, luminescence, S. cerevisiae; shares compounds with tim10-1 inh; S. cerevisiae tim10-1 ts strain growth, BacTiter-Glo, 24 h; inhibition, % at 20 µM; 7,400 tested, 56% active; AID 463213, 2010;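 active means inhibition of yeast growth at or above a set limit in either of two repeat tests at 20 µM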;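 further: tim10-1 mutant grown at permissive 25 °C to find synthetic lethal compounds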
Each line names hits and unclear results; the compound was inactive in the other large screens (follow-up assays come after a bar, where shown); ! = not confirmed by another sample. Hits are enriched below; roughly 6.3% of the tested compounds scored in any of these assays.

Cc1nn(-c2cccc(Cl)c2)c2c1C(c1cccnc1)C(C#N)=C(N)O2 (stereo unspecified)	tim10-1 inh 41 | tim10-1 conf 31
Cc1ccc(C(=O)N2CCC3(CC2)Oc2ccc(F)cc2C(=O)C32CC(c3ccc(Cl)cc3)=NO2)s1 (stereo unspecified)	tim10-1 inh 51 | tim10-1 conf 33
Cc1nnc(NC(=O)CSc2ncnc3c2cnn3-c2ccccc2C)s1	none
CCCC(=O)N1CCC1(C)C(=O)Nc1cc(OC)ccc1OC (stereo unspecified)	none (no result: TIM10 inh, Mdm2 MdmX PPI, tim10-1 inh, tim23-1 inh)
COCCCNC(=O)c1cccc2c(-c3cccc(C(N)=O)c3)coc12	none (no result: TIM10 inh, Mdm2 MdmX PPI, tim10-1 inh, tim23-1 inh)
O=C(c1ccc2c(c1)OCO2)N1CCC2(CC1)Oc1ccc(F)cc1C(=O)C21CC(c2ccccc2)=NO1 (stereo unspecified)	tim10-1 inh 42 | tim10-1 conf 34
CC1(C(=O)NS(=O)(=O)c2ccccc2C(F)(F)F)CCN1C(=O)CCC1CCCC1 (stereo unspecified)	none (no result: TIM10 inh, Mdm2 MdmX PPI, tim10-1 inh, tim23-1 inh)
O=C(c1ccc2nc(-c3ccco3)c(-c3ccco3)nc2c1)N1CCN(c2ccccc2)CC1	tim10-1 inh 41.9 | tim10-1 conf 32.6
CCc1ccc(CN2CCC(Oc3cc(C(=O)NC4CC4)ccc3OC)CC2)cc1	none (no result: TIM10 inh, Mdm2 MdmX PPI, tim10-1 inh, tim23-1 inh)
Cc1cc(OCCOc2cccc3cccnc23)cc(C)c1Cl	tim10-1 inh 41 | tim10-1 conf inactive
O=C(NCc1cccnc1)Nc1ccc(Cl)c(Cl)c1	none
O=C(CN1CCOCC1)N/N=C/c1c(O)ccc2ccccc12	tim10-1 inh 46 | tim10-1 conf inactive
COC(=O)N1CCCCC1c1cc(C(=O)NCc2cccnc2)no1 (stereo unspecified)	none (no result: TIM10 inh, Mdm2 MdmX PPI, tim10-1 inh, tim23-1 inh)
CCCCCCC(=O)N(O)C1CC(=O)N(c2ccc(Br)cc2)C1=O (stereo unspecified)	tim10-1 inh 42 | tim10-1 conf inactive
O=C1c2ccccc2NC(c2c(Cl)cccc2Cl)N1Cc1ccccc1 (stereo unspecified)	tim10-1 inh 40 | tim10-1 conf inactive
Cc1c(C(=O)c2ccc(N(C)C)cc2)c2ccccn2c1CCC#N	tim10-1 inh 40 | tim10-1 conf inactive
CC(=O)Oc1ccc2c(c1)C(=O)CCCCCC(=O)O2	none (no result: TIM10 inh, Mdm2 MdmX PPI, tim10-1 inh, tim23-1 inh)
Cc1cc(OCC(=O)N2CCc3ccccc3C2)c2c(-c3ccccc3)cc(=O)oc2c1	tim10-1 inh 46.4 | tim10-1 conf inactive
COc1ccc(C(CNC(=O)c2oc3ccc(Cl)cc3c2C)N2CCCCC2)cc1 (stereo unspecified)	tim10-1 inh 47 | tim10-1 conf inactive
Cc1ccc(Cl)cc1NC(=O)COC(=O)C12CC3CC(CC(C3)C1)C2	tim10-1 inh 46.6! | tim10-1 conf 32.9
Cc1ccc(C(=O)NCCN2CCC(n3c(=O)[nH]c4ccccc43)CC2)cc1	none (no result: TIM10 inh, Mdm2 MdmX PPI, tim10-1 inh, tim23-1 inh)
CC(C)(C)c1ccc(S(=O)(=O)CC(O)CSc2nc3c(cc2C#N)CCCC3)cc1 (stereo unspecified)	tim10-1 inh 40 | tim10-1 conf inactive
COc1ccc(-c2csc(N3CCN(C(=O)c4ccccc4)CC3)n2)cc1	tim10-1 inh 42 | tim10-1 conf 33
O=C(c1ccc(Br)cc1)c1cn[nH]c1-c1ccccc1O	none
CC(C)(C)C1CCc2c(C(=O)N/N=C/c3cccs3)csc2C1 (stereo unspecified)	tim10-1 inh 47 | tim10-1 conf 32
CCCNC(=O)C1(C)CCCN(CCOc2ccccc2)C1 (stereo unspecified)	none (no result: TIM10 inh, Mdm2 MdmX PPI, tim10-1 inh, tim23-1 inh)
CCOC(=O)C1CCCC12Nc1cccc3cccc(c13)N2 (stereo unspecified)	none (no result: TIM10 inh, Mdm2 MdmX PPI, tim10-1 inh, tim23-1 inh)
COc1cc2c(C(=O)N3CCN(C)CC3)c(C)n(-c3ccccc3)c2cc1Br	tim10-1 inh 50 | tim10-1 conf inactive
C=C1CCC[C@]2(C)C[C@H]3OC(=O)C(CN4CCOCC4)[C@H]3C[C@@H]12 (stereo partly specified)	tim10-1 inh 51 | tim10-1 conf 46
Cc1cccc2c1nc(-c1ccccc1)n1cnnc21	tim10-1 inh 40 | tim10-1 conf inactive
COc1cc(CN2C[C@@H](CO)O[C@@H](n3cnc4c(NC(C)C)ncnc43)C2)cc(OC)c1OC	none (no result: TIM10 inh, Mdm2 MdmX PPI, tim10-1 inh, tim23-1 inh)
O/N=C/c1cccc[n+]1CCCCCC[n+]1ccccc1/C=N/O	none
CCC(CC)C(=O)N(C)c1c(C)nc2c(OCC3CCCCC3)cccn12	none (no result: TIM10 inh, Mdm2 MdmX PPI, tim10-1 inh, tim23-1 inh)

From PubChem
